Values without a mark were called inactive. Active and inactive are the calls of the source.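 Rule for the calls: active = normalized viability below 100% at a tested concentration; inactive = the rest.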
Assay: ovarian cancer cell viability with rucaparib, profiling panel, oncology-focused library, rucaparib conditional (AID 1508598)
Conditions: patient-derived ovarian cancer cells, CellTiter-Glo viability, 144 h; at 0.313 µM; OCI-P5x cells; without rucaparib; active compounds read low

| SMILES | viability |
| --- | --- |
| C[C@@H](N)C1CCC(C(=O)Nc2ccncc2)CC1 (stereo partly drawn) | 97.9% (active) |
| CC(C)c1onc(-c2c(Cl)cccc2Cl)c1COc1ccc(/C=C/c2cccc(C(=O)O)c2)c(Cl)c1 | 100% |
| O=c1cc(N2CCOCC2)oc2c(-c3ccccc3)cccc12 | 97.6% (active) |
| Cc1ccc(S(=O)(=O)/C=C/C#N)cc1 | 94.8% (active) |
| C[C@H](NC(=O)Cc1cc(F)cc(F)c1)C(=O)N[C@H](C(=O)OC(C)(C)C)c1ccccc1 | 99% (active) |
| O=C(O)Cc1cccc(OCCCN(Cc2cccc(C(F)(F)F)c2Cl)CC(c2ccccc2)c2ccccc2)c1 | 96.5% (active) |

Same assay, conditions: patient-derived ovarian cancer cells, CellTiter-Glo viability, 144 h; at 1.25 µM; OCI-C5x cells; with rucaparib 10 µM; active compounds read low; 100% = cells with rucaparib alone

| SMILES | viability |
| --- | --- |
| C[C@@H](N)C1CCC(C(=O)Nc2ccncc2)CC1 (stereo partly drawn) | 117% |
| CC(C)c1onc(-c2c(Cl)cccc2Cl)c1COc1ccc(/C=C/c2cccc(C(=O)O)c2)c(Cl)c1 | 102% |
| O=c1cc(N2CCOCC2)oc2c(-c3ccccc3)cccc12 | 94% (active) |
| Cc1ccc(S(=O)(=O)/C=C/C#N)cc1 | 122% |
| C[C@H](NC(=O)Cc1cc(F)cc(F)c1)C(=O)N[C@H](C(=O)OC(C)(C)C)c1ccccc1 | 116% |
| O=C(O)Cc1cccc(OCCCN(Cc2cccc(C(F)(F)F)c2Cl)CC(c2ccccc2)c2ccccc2)c1 | 111% |

Same assay, conditions: patient-derived ovarian cancer cells, CellTiter-Glo viability, 144 h; at 1.25 µM; OCI-C5x cells; without rucaparib; active compounds read low

| SMILES | viability |
| --- | --- |
| C[C@@H](N)C1CCC(C(=O)Nc2ccncc2)CC1 (stereo partly drawn) | 113% |
| CC(C)c1onc(-c2c(Cl)cccc2Cl)c1COc1ccc(/C=C/c2cccc(C(=O)O)c2)c(Cl)c1 | 97.1% (active) |
| O=c1cc(N2CCOCC2)oc2c(-c3ccccc3)cccc12 | 109% |
| Cc1ccc(S(=O)(=O)/C=C/C#N)cc1 | 112% |
| C[C@H](NC(=O)Cc1cc(F)cc(F)c1)C(=O)N[C@H](C(=O)OC(C)(C)C)c1ccccc1 | 117% |
| O=C(O)Cc1cccc(OCCCN(Cc2cccc(C(F)(F)F)c2Cl)CC(c2ccccc2)c2ccccc2)c1 | 114% |

Same assay, conditions: patient-derived ovarian cancer cells, CellTiter-Glo viability, 144 h; at 1.25 µM; OCI-P5x cells; with rucaparib 20 µM; active compounds read low; 100% = cells with rucaparib alone

| SMILES | viability |
| --- | --- |
| C[C@@H](N)C1CCC(C(=O)Nc2ccncc2)CC1 (stereo partly drawn) | 106% |
| CC(C)c1onc(-c2c(Cl)cccc2Cl)c1COc1ccc(/C=C/c2cccc(C(=O)O)c2)c(Cl)c1 | 103% |
| O=c1cc(N2CCOCC2)oc2c(-c3ccccc3)cccc12 | 99.6% (active) |
| Cc1ccc(S(=O)(=O)/C=C/C#N)cc1 | 83.8% (active) |
| C[C@H](NC(=O)Cc1cc(F)cc(F)c1)C(=O)N[C@H](C(=O)OC(C)(C)C)c1ccccc1 | 84.1% (active) |
| O=C(O)Cc1cccc(OCCCN(Cc2cccc(C(F)(F)F)c2Cl)CC(c2ccccc2)c2ccccc2)c1 | 96.5% (active) |

Same assay, conditions: patient-derived ovarian cancer cells, CellTiter-Glo viability, 144 h; at 1.25 µM; OCI-P5x cells; without rucaparib; active compounds read low

| SMILES | viability |
| --- | --- |
| C[C@@H](N)C1CCC(C(=O)Nc2ccncc2)CC1 (stereo partly drawn) | 102% |
| CC(C)c1onc(-c2c(Cl)cccc2Cl)c1COc1ccc(/C=C/c2cccc(C(=O)O)c2)c(Cl)c1 | 101% |
| O=c1cc(N2CCOCC2)oc2c(-c3ccccc3)cccc12 | 102% |
| Cc1ccc(S(=O)(=O)/C=C/C#N)cc1 | 81.1% (active) |
| C[C@H](NC(=O)Cc1cc(F)cc(F)c1)C(=O)N[C@H](C(=O)OC(C)(C)C)c1ccccc1 | 85.6% (active) |
| O=C(O)Cc1cccc(OCCCN(Cc2cccc(C(F)(F)F)c2Cl)CC(c2ccccc2)c2ccccc2)c1 | 92.3% (active) |

Same assay, conditions: patient-derived ovarian cancer cells, CellTiter-Glo viability, 144 h; at 5 µM; OCI-C5x cells; with rucaparib 10 µM; active compounds read low; 100% = cells with rucaparib alone

| SMILES | viability |
| --- | --- |
| C[C@@H](N)C1CCC(C(=O)Nc2ccncc2)CC1 (stereo partly drawn) | 110% |
| CC(C)c1onc(-c2c(Cl)cccc2Cl)c1COc1ccc(/C=C/c2cccc(C(=O)O)c2)c(Cl)c1 | 76.1% (active) |
| O=c1cc(N2CCOCC2)oc2c(-c3ccccc3)cccc12 | 98.7% (active) |
| Cc1ccc(S(=O)(=O)/C=C/C#N)cc1 | 3.86% (active) |
| C[C@H](NC(=O)Cc1cc(F)cc(F)c1)C(=O)N[C@H](C(=O)OC(C)(C)C)c1ccccc1 | 120% |
| O=C(O)Cc1cccc(OCCCN(Cc2cccc(C(F)(F)F)c2Cl)CC(c2ccccc2)c2ccccc2)c1 | 92.1% (active) |

Same assay, conditions: patient-derived ovarian cancer cells, CellTiter-Glo viability, 144 h; at 5 µM; OCI-C5x cells; without rucaparib; active compounds read low

| SMILES | viability |
| --- | --- |
| C[C@@H](N)C1CCC(C(=O)Nc2ccncc2)CC1 (stereo partly drawn) | 107% |
| CC(C)c1onc(-c2c(Cl)cccc2Cl)c1COc1ccc(/C=C/c2cccc(C(=O)O)c2)c(Cl)c1 | 89.5% (active) |
| O=c1cc(N2CCOCC2)oc2c(-c3ccccc3)cccc12 | 107% |
| Cc1ccc(S(=O)(=O)/C=C/C#N)cc1 | 4.91% (active) |
| C[C@H](NC(=O)Cc1cc(F)cc(F)c1)C(=O)N[C@H](C(=O)OC(C)(C)C)c1ccccc1 | 120% |
| O=C(O)Cc1cccc(OCCCN(Cc2cccc(C(F)(F)F)c2Cl)CC(c2ccccc2)c2ccccc2)c1 | 100% |

Same assay, conditions: patient-derived ovarian cancer cells, CellTiter-Glo viability, 144 h; at 5 µM; OCI-P5x cells; with rucaparib 20 µM; active compounds read low; 100% = cells with rucaparib alone

| SMILES | viability |
| --- | --- |
| C[C@@H](N)C1CCC(C(=O)Nc2ccncc2)CC1 (stereo partly drawn) | 94.4% (active) |
| CC(C)c1onc(-c2c(Cl)cccc2Cl)c1COc1ccc(/C=C/c2cccc(C(=O)O)c2)c(Cl)c1 | 99.6% (active) |
| O=c1cc(N2CCOCC2)oc2c(-c3ccccc3)cccc12 | 96.2% (active) |
| Cc1ccc(S(=O)(=O)/C=C/C#N)cc1 | 26.6% (active) |
| C[C@H](NC(=O)Cc1cc(F)cc(F)c1)C(=O)N[C@H](C(=O)OC(C)(C)C)c1ccccc1 | 75.1% (active) |
| O=C(O)Cc1cccc(OCCCN(Cc2cccc(C(F)(F)F)c2Cl)CC(c2ccccc2)c2ccccc2)c1 | 43.4% (active) |
